Screens deposited in PubChem by several laboratories.
Rows were chosen to be rich in hits. Some 3.4% of all compounds tested hit in one or more screens of this group.
HIF-2a inh: inhibitors of HIF-2a; inhibition, % at 18.8 µM; 0.72% of 360,000 active; 786-0 RCC cells HIF-2a reporter, luciferase luminescence, overnight;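 active = inhibition of the luminescence signal of 40% or more relative to plate controls, in a single-dose primary screen at 18.75 µM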
TWEAK Fn14 block: blocks TWEAK-Fn14 interaction in a reporter cell assay | TWEAK-stimulated Fn14 reporter cells, luciferase luminescence, 8 h | inhibition, % at 10 µM | 2% of 360,000 active | AID 1159606; in the data active = inhibition above about 50%
MITF TRPM1 inh: reduces MITF-dependent TRPM1 promoter luciferase signal. SK-MEL-5 TRPM1 promoter luciferase, 24 h. inhibition, % at 12.5 µM. 0.83% of 330,000 active. AID 488899;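 active = mean inhibition across replicates of 60% or more, whatever share of single replicates reaches that level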
Shn3 3UTR inh: Schnurri-3 reporter inhibition in Clone20 osteoblasts; 0.52% of 360,000 active; AID 588674; Clone20 osteoblast Shn3 3'UTR firefly luciferase, 24 h; inhibition, % at 12.5 µM;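 active = mean inhibition of at least 75% with every replicate also reaching 75%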
LMP1 NFkB inh: inhibitors of Epstein-Barr LMP1-induced NF-kappaB reporter; LMP1-induced NF-kappaB luciferase reporter cells, luminescence; inhibition, % at 12.5 µM; 0.69% of 350,000 active; AID 504558; in the data active = inhibition above about 41%
TROY signal inh: inhibitors of TROY-dependent NF-kB signaling. Q293 LMP1-TROYcd NF-kB luciferase reporter, 4 h. inhibition, % at 10 µM. 0.98% of 360,000 active;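 active = compounds whose plate-normalised and pattern-corrected inhibition of the luciferase reporter signal at the single screening dose is 50% or more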
Hits are given with their value; n = inactive; x = no result given.

SMILES	HIF-2a inh	TWEAK Fn14 block	MITF TRPM1 inh	Shn3 3UTR inh	LMP1 NFkB inh	TROY signal inh
Cc1ccc(-c2csc(NC(=O)CSc3nc4ccccc4c(=O)n3CCCN(C)C)n2)cc1	n	n	n	n	n	n
CCOc1ccccc1N1CCN(c2ncnc3scc(-c4ccc(OC)cc4)c23)CC1	n	n	n	n	n	59
Nc1ccccc1S(=O)(=O)NC1=NCCCCC1	n	104	n	n	n	n
COc1ccc(C(C[N+](=O)[O-])C2(c3ccc(OC)c(OC)c3)C(=O)c3ccccc3C2=O)cc1 (centres undefined)	87.2	n	n	95.3	n	n
COc1ccc(-c2cc3ccc(OC)cc3cn2)cc1	n	86	n	n	n	n
O=C(Cn1ncc(Cl)c(Cl)c1=O)NC1CCS(=O)(=O)C1 (centres undefined)	n	n	n	n	n	n
C/C=C(\C)C(=O)OC(C)(C)[C@H]1Cc2cc3ccc(=O)oc3cc2O1	n	n	n	n	n	n
O=C1c2cccc(OCC(=O)N3CCCc4ccccc43)c2CCN1Cc1ccccc1	n	n	n	n	n	n
CCOc1cc(/C=N/Nc2cccc(C(=O)O)c2)ccc1OCC(=O)N1CCCCC1	n	n	n	n	n	n
Cc1ccc2c(c1)nc1c3ccccc3nc(-c3ccccc3N)n21	n	n	x	n	n	n
COc1cc(/C=C2\CCC/C(=C\c3ccc(O)c(OC)c3)C2=O)ccc1O	81.0	85.1	n	n	n	n
COc1cc(C(=O)Nc2cccc(C)n2)ccc1OCC(=O)N1CCOCC1	n	n	n	n	n	n
CC(C)(C)c1ccc(S(=O)(=O)NC(=O)C2(C)CCN2C(=O)C2(c3ccc(Cl)cc3)CC2)cc1 (centres undefined)	n	n	x	n	x	n
COC(=O)C1=C(C)N(c2ccc(Cl)cc2)/C(=C/c2ccc(O)cc2)C1=O	n	57.0	n	n	n	n
C[C@@H]1C[C@@H]2OC(=O)[C@]3(C)[C@H]2[C@@H](OC3(C)O)[C@]2(C)C(=O)C=C[C@H]12 (some centres undefined)	n	n	n	n	n	n
COC(=O)c1ccc(N/C=C/C(=O)c2ccccc2)cc1	n	51	n	n	n	n
Cc1sc2ncnc(N/N=C/c3ccc(O)cc3)c2c1C	n	52	n	n	n	n
Cc1cc(C)n(-c2nc(NCCN(C)C)c3c4c(sc3n2)CCCC4)n1	n	n	66	n	n	n
CCOc1ccccc1NC(=O)COC(=O)C1CC(=O)N(c2c(C)cccc2C)C1 (centres undefined)	n	n	n	n	n	n
CCOc1cc2c(c3c1C(c1ccccc1)N(S(=O)(=O)c1ccc(C)cc1)C3)C(=O)C=CC2=O (centres undefined)	67.8	n	x	98.7	x	n
C[C@@H]1CN([C@@H](C)CO)C(=O)c2cc(NC(=O)c3ccccc3)ccc2O[C@@H](C)CCCCO[C@@H]1CN(C)Cc1ccc(C(F)(F)F)cc1	n	n	x	n	n	n
Cc1ccc2nc(CSc3nc(C)ccc3C#N)[nH]c2c1	n	69	n	n	n	n
CC(C)C[C@H](NC(=O)N1CCn2c1nc1ccccc12)C(=O)N1CCCCC1	n	n	n	n	n	n
CCn1c(SCC#N)nc2ccccc2c1=O	n	n	n	n	n	n
COc1cc(OC)c2c(-c3cccc(-c4ccc(N(C)C)cc4)c3)cc(=O)oc2c1	n	52	n	n	n	n
SMILES	HIF-2a inh	TWEAK Fn14 block	MITF TRPM1 inh	Shn3 3UTR inh	LMP1 NFkB inh	TROY signal inh
O=C1[C@H]2CCCC[C@H]2C(=O)N1CCCCN1CCN(c2nsc3ccccc23)CC1	n	n	n	n	61.8	n
CCN(CC)S(=O)(=O)c1ccc2oc(C(=O)NCC3COc4ccccc4O3)c(C)c2c1 (centres undefined)	n	56	n	n	n	n
O=S(=O)(NC1=NCCCCC1)c1ccc(Cl)cc1Cl	n	n	n	n	n	n
C=CCn1nc([N+](=O)[O-])nc1Sc1cccc2cccnc12	n	n	n	89	n	n
Cc1ccc(Cl)cc1NC(=O)c1cc(NC(=O)C2CCCCC2C(=O)O)ccc1N1CCOCC1 (centres undefined)	n	n	n	n	n	n
O=C(Nc1cccc(C(F)(F)F)c1)Nc1nnc([C@@H]2C[C@H](O)[C@@H](CO)O2)s1	n	55.1	x	n	x	n
COc1ccc(Cl)cc1N/C(N)=N/c1nc(CSc2ccc(C)cc2)cc(=O)[nH]1	n	n	n	80	n	n
